# Measurements as given in PubChem BioAssay AID1159580 (chemical genetic matrix, 2015).
# Several values for one entry are separate records, joined by “and”; a condition that tells them apart may be missing. Equal values may be shown once. Among all 5,500 compounds or so, about 2,000 (36%) were called active. Inconclusive results (about 18%) are left out. This is one part of the list. Unmarked numbers belong to inactive results. No stated cut-off is given here; in the data, active means normalized growth mostly below about 0.91 (no sharp cut-off); inconclusive means no clear call, values can overlap the other calls; inactive means mostly above about 0.92.
# Assay: chemical genetic growth profiling, strain panel (AID 1159580);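 further: tested at 20 µM; growth read once vehicle control cultures reached saturation at 30 °C; 1 = growth at the plate median or of vehicle wells; lower values mean less growth of the strain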
# Conditions: S. cerevisiae deletion strains, growth OD
compound,measurement,setting,value
CC(NCCC(c1ccccc1)c1ccccc1)c1ccccc1 (configuration not stated),normalized growth,"locus YAL013W, strain DEP1, active compounds read low",0.925
same,normalized growth,"locus YAL021C, strain ccr4, active compounds read low",0.592 (active)
same,normalized growth,"locus YAL026C, strain drs2, active compounds read low",0.47 (active)
same,normalized growth,"locus YAL030W, strain snc1, active compounds read low",0.992
same,normalized growth,"locus YBL061C, strain skt5, active compounds read low",0.934
same,normalized growth,"locus YBR009C, strain hhf1, active compounds read low",0.953
same,normalized growth,"locus YBR021W, strain FUR4, active compounds read low",0.447 (active)
same,normalized growth,"locus YBR023C, strain chs3, active compounds read low",0.799 (active)
same,normalized growth,"locus YBR171W, strain sec66, active compounds read low",1
same,normalized growth,"locus YBR229C, strain ROT2, active compounds read low",0.946
same,normalized growth,"locus YBR231C, strain swc5, active compounds read low",0.944
same,normalized growth,"locus YBR279W, strain paf1, active compounds read low",0.893 (active)
same,normalized growth,"locus YCL011C, strain gbp2, active compounds read low",0.97
same,normalized growth,"locus YCL016C, strain dcc1, active compounds read low",0.964
same,normalized growth,"locus YCL029C, strain bik1, active compounds read low",0.975
same,normalized growth,"locus YCL061C, strain MRC1, active compounds read low",1.02
same,normalized growth,"locus YCL069W, strain vba3, active compounds read low",1.01
same,normalized growth,"locus YCR088W, strain abp1, active compounds read low",1.02
same,normalized growth,"locus YDL005C, strain med2, active compounds read low",1.03
same,normalized growth,"locus YDL035C, strain GPR1, active compounds read low",0.908
same,normalized growth,"locus YDL040C, strain nat1, active compounds read low",0.991
same,normalized growth,"locus YDL074C, strain BRE1, active compounds read low",0.831
same,normalized growth,"locus YDL101C, strain DUN1, active compounds read low",0.971
same,normalized growth,"locus YDL134C, strain PPH21, active compounds read low",0.968
same,normalized growth,"locus YDL185W, strain tfp1, active compounds read low",0.959
same,normalized growth,"locus YDL192W, strain arf1, active compounds read low",0.985
same,normalized growth,"locus YDR001C, strain nth1, active compounds read low",1.01
same,normalized growth,"locus YDR069C, strain doa4, active compounds read low",0.57 (active)
same,normalized growth,"locus YDR101C, strain arx1, active compounds read low",0.994
same,normalized growth,"locus YDR137W, strain rgp1, active compounds read low",0.981
same,normalized growth,"locus YDR150W, strain NUM1, active compounds read low",0.97
same,normalized growth,"locus YDR159W, strain sac3, active compounds read low",1.09
same,normalized growth,"locus YDR162C, strain NBP2, active compounds read low",0.936
same,normalized growth,"locus YDR195W, strain ref2",1.28 [resistant] (active)
same,normalized growth,"locus YDR297W, strain sur2, active compounds read low",1.01
same,normalized growth,"locus YDR318W, strain mcm21, active compounds read low",0.952
same,normalized growth,"locus YDR334W, strain swr1, active compounds read low",1.01
same,normalized growth,"locus YDR335W, strain msn5, active compounds read low",1
same,normalized growth,"locus YDR388W, active compounds read low",0.328 (active)
same,normalized growth,"locus YDR392W, strain spt3, active compounds read low",0.93
same,normalized growth,"locus YDR502C, strain sam2, active compounds read low",0.964
same,normalized growth,"locus YEL003W, strain gim4, active compounds read low",0.988
same,normalized growth,"locus YEL037C, strain rad23, active compounds read low",0.98
same,normalized growth,"locus YEL061C, strain CIN8 (second series), active compounds read low",1
same,normalized growth,"locus YEL061C, strain CIN8, active compounds read low",0.987
same,normalized growth,"locus YER015W, strain faa2, active compounds read low",0.9 (active)
same,normalized growth,"locus YER016W, strain bim1, active compounds read low",1
same,normalized growth,"locus YER110C, active compounds read low",0.978
same,normalized growth,"locus YER111C, strain swi4, active compounds read low",1.01
same,normalized growth,"locus YER155C, strain BEM2 (second series), active compounds read low",0.978
same,normalized growth,"locus YER155C, strain BEM2, active compounds read low",0.999
same,normalized growth,"locus YER167W, strain BCK2, active compounds read low",0.964
same,normalized growth,"locus YFR010W, strain ubp6, active compounds read low",0.559 (active)
same,normalized growth,"locus YGL078C, strain dbp3, active compounds read low",0.977
same,normalized growth,"locus YGL086W, strain mad1, active compounds read low",0.96
same,normalized growth,"locus YGL167C, strain pmr1, active compounds read low",1.01
same,normalized growth,"locus YGL173C, strain kem1, active compounds read low",0.971
same,normalized growth,"locus YGL227W, strain vid30, active compounds read low",1
same,normalized growth,"locus YGL240W, strain doc1, active compounds read low",1.05
same,normalized growth,"locus YGL248W, strain PDE1, active compounds read low",0.979
same,normalized growth,"locus YGL253W, strain hxk2, active compounds read low",0.868 (active)
same,normalized growth,"locus YGR078C, strain PAC10, active compounds read low",0.909
same,normalized growth,"locus YGR135W, strain pre9, active compounds read low",0.832 (active)
same,normalized growth,"locus YGR229C, strain SMI1, active compounds read low",0.623 (active)
same,normalized growth,"locus YGR252W, strain gcn5, active compounds read low",0.679 (active)
same,normalized growth,"locus YHR013C, strain ard1, active compounds read low",0.655 (active)
same,normalized growth,"locus YHR027C, strain rpn1, active compounds read low",0.944
same,normalized growth,"locus YHR030C, strain SLT2, active compounds read low",0.974 and 0.983
same,normalized growth,"locus YHR079C, strain IRE1 (second series), active compounds read low",0.99
same,normalized growth,"locus YHR079C, strain IRE1, active compounds read low",0.982
same,normalized growth,"locus YHR094C, strain hxt1, active compounds read low",0.991
same,normalized growth,"locus YHR129C, strain ARP1, active compounds read low",0.974
same,normalized growth,"locus YHR142W, strain chs7, active compounds read low",0.802 (active)
same,normalized growth,"locus YHR200W, strain rpn10, active compounds read low",0.99
same,normalized growth,"locus YIL066C, strain RNR3, active compounds read low",0.948
same,normalized growth,"locus YIL073C, strain SPO22, active compounds read low",1.14
same,normalized growth,"locus YIL125W, strain kgd1, active compounds read low",0.989
same,normalized growth,"locus YIR030C, strain dcg1, active compounds read low",0.978
same,normalized growth,"locus YJL092W, strain hpr5, active compounds read low",0.986
same,normalized growth,"locus YJL095W, strain BCK1 (second series), active compounds read low",0.901 (active)
same,normalized growth,"locus YJL095W, strain BCK1, active compounds read low",0.824 and 0.989
same,normalized growth,"locus YJL115W, strain asf1, active compounds read low",1
same,normalized growth,"locus YJL129C, strain trk1, active compounds read low",1
same,normalized growth,"locus YJL134W, strain LCB3, active compounds read low",0.988
same,normalized growth,"locus YJL154C, strain vps35, active compounds read low",0.998
same,normalized growth,"locus YJL164C, strain tpk1, active compounds read low",0.922
same,normalized growth,"locus YJL166W, strain qcr8, active compounds read low",0.914
same,normalized growth,"locus YJL168C, strain set2, active compounds read low",0.991
same,normalized growth,"locus YJL187C, strain SWE1 (second series), active compounds read low",0.931
same,normalized growth,"locus YJL187C, strain SWE1, active compounds read low",0.978
same,normalized growth,"locus YJR043C, strain POL32, active compounds read low",1
same,normalized growth,"locus YJR066W, strain TOR1, active compounds read low",0.903
